A short description of test [1]: blockers of IL-6 STAT3 signaling – U3A cells, luciferase, luminescence, confirmation (AID 1265).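 Further: 0% = IL-6 plus DMSO and 100% = IL-6 plus nifuroxazide control.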 Conditions: IL-6 STAT3 luciferase reporter, at 5.7 µM, hits give high values, cell line lacks STAT1. (In general: Reporter assays use an easily measured gene product as a stand-in for the process of interest.)
Test [2] in a line: inhibition of TNF-alpha-driven NF-kB transcription – cell-based, HEK293T, luciferase, TNF-alpha stimulus, counter-screen for STAT3 inhibitor project, confirmation (AID 1308;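 active means inhibition above the mean of solvent-only control wells plus 3 SD, cutoff set per campaign, cut at about 13% in these data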;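 further: 0% = TNF-alpha with DMSO and 100% = TNF-alpha with MG high control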). The following applies: HEK293T NF-kB luciferase reporter, TNF-alpha induced; at 5.7 µM; hits give high values.
A short description of test [3]: inhibition of STAT1-driven transcription – cell-based, NIH 3T3, luciferase luminescence, IFN-gamma, counter-screen for STAT3 inhibitor project, confirmation (AID 1317;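 active means inhibition above the mean plus 3 SD of solvent-only control wells, limit set per screening run, cut at about 16% in these data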;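 further: 0% = DMSO with IFN-gamma and 100% = nifuroxazide control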). Conditions: NIH 3T3 STAT1-luciferase reporter, IFN-gamma induced, at 5.7 µM, hits give high values. (In general: Counterscreens check selectivity or assay interference.)
Test [4] is described as follows: potentiators of IFN-gamma STAT1 reporter activity – cell-based, HTS, luciferase reporter, confirmation (AID 1262;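 active means activation above a set limit carried over from the earlier primary STAT1 screen, cut at about 140% in these data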;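 further: simple ratio to median IFN-gamma plus DMSO wells so 0% means no light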). Conditions: NIH 3T3 STAT1-luciferase reporter, IFN-gamma potentiation, luminescence; at 5.7 µM; hits give high values; 100% = IFN-gamma EC80 alone, no compound.
Test [5] can be described thus: enhancement of NF-kB transcriptional signalling – cell-based, HEK293T, luciferase luminescence, TNF-alpha, counter-screen for STAT1 activator project (AID 1306;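 active means activation above the mean of solvent-only control wells plus 3 SD, set per campaign, cut at about 130% in these data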;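 further: TNF-alpha given at a submaximal dose yielding about 80% of full reporter signal; values are well signal over median control so 100% means no change and 0% no light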). The following applies: HEK293T NF-kB luciferase reporter, TNF-alpha stimulated, at 5.7 µM, hits give high values, 100% = TNF-alpha with vehicle only.
Test [6] has as its target Signal transducer and activator of transcription 3 (Homo sapiens) (UniProt P40763). Put plainly: enhancers of IL-6 STAT3 transcription – U3A cells, luciferase, luminescence, counter-screen for STAT1 activator project, confirmation (AID 1316;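 active means activation above the solvent-only control well mean plus 3 SD, set per plate batch, cut at about 110% in these data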;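 further: 0% = no luminescence and 100% = median IL-6 plus DMSO wells; higher means more STAT3 reporter activation so hits are non-selective activators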). The following applies: U3A cells STAT3-luciferase reporter, IL-6, luminescence; at 5.7 µM; hits give high values; 100 = IL-6 alone, no compound effect; cells lack STAT1.

Test [7] has as its system DAF-12 nuclear receptor (Heterodera glycines), GAL4-LBD fusion. Put plainly: hgDAF-12 GAL4 fusion reporter activation, retest – cell-based, luminescence, HEK293, GAL4-LBD fusion, confirmation (AID 743050;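 active means mean activation over triplicate wells above the hit cutoff derived from the earlier primary screen, cut at about 11% in these data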;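 further: 0% = DMSO low control and 100% = 2 mM sodium butyrate high control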). Conditions: HEK293 GAL4-hgDAF12 luciferase reporter, agonist mode; at 6.8 µM; hits give high values; percent of butyrate response.
For test [8], the target named is Oxysterols receptor LXR-beta (Homo sapiens) (UniProt P55055). Description: nonspecific reporter activation via LXR – cell-based, luminescence, HEK293, H. glycines campaign, counter-screen for hgDAF-12 agonist project, confirmation (AID 743051;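 active means mean activation of the triplicate above a set limit carried over from the primary screen, none filed active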). The following applies: HEK293 Gal4-LXR luciferase reporter, 24 h; at 6.8 µM; hits give high values.
Sequence of Oxysterols receptor LXR-beta (Homo sapiens) (P55055 whole entry, looked up, the tested form may be a part): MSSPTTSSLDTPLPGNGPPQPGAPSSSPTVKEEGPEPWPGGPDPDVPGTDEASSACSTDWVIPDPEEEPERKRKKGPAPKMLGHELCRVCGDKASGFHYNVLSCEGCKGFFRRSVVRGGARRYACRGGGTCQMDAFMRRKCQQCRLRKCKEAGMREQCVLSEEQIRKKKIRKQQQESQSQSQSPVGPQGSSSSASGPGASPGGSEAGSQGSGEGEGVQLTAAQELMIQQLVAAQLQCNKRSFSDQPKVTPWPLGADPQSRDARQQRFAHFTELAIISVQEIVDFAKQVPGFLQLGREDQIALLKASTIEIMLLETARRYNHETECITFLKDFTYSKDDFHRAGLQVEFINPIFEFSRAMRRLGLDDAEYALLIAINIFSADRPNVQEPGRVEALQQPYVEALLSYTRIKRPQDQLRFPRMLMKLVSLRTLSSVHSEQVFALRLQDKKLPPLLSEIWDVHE
The target of test [9] is Neuropeptide Y receptor type 2 (Homo sapiens) (UniProt P49146). Description: human Y2 receptor positive modulation or activation – cell-based, confirmation (AID 1539; in the data active means activation above about 33%). The following applies: cell-based NPY-Y2 potentiator/agonist assay; at 3.6 µM; hits give high values.
Sequence of Neuropeptide Y receptor type 2 (Homo sapiens) (P49146 whole entry, looked up): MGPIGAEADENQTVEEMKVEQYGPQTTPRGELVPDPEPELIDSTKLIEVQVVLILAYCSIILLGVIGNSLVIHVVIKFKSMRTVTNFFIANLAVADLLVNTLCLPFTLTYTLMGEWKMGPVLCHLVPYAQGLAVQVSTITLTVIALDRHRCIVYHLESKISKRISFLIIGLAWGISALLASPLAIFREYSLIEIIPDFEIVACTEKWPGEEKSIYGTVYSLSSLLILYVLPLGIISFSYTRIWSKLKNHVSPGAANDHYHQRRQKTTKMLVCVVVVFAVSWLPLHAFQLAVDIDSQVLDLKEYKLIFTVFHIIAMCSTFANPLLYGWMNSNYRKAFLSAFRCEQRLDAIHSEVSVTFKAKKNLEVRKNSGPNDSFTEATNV
The target of test [10] is Neuropeptide Y receptor type 1 (Homo sapiens) (UniProt P25929). Description: human Y1 receptor positive modulation or activation – cell-based, fluorescence, counter-screen for NPY-Y2 potentiator project (AID 1651; in the data active means activation above about 45%;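 further: cells stimulated with submaximal NPY then isoproterenol with phosphodiesterase inhibitor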). Conditions: Y1 HEK293-CNG cells, membrane potential fluorescence; at 3.6 µM; hits give high values.
Sequence of Neuropeptide Y receptor type 1 (Homo sapiens) (P25929 whole entry, looked up): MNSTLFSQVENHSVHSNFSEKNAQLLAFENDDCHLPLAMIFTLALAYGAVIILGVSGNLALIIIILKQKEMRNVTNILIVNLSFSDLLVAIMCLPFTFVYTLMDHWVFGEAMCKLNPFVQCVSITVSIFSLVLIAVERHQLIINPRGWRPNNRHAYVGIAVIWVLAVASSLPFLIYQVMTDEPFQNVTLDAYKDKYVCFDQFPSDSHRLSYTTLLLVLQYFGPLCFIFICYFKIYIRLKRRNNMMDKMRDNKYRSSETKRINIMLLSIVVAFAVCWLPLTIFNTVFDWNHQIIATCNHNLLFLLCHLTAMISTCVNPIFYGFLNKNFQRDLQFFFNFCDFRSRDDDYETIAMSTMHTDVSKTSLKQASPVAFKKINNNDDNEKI
For test [11] the target is unchanged. Put plainly: human Y1 receptor agonism, CNGC membrane potential – cell-based, fluorescence, selectivity assay for NPY-Y2 potentiator project (AID 1702;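 active means activation above the mean of DMSO-only control wells plus 3 SD, cut at about 18% in these data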;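 further: cells stimulated with 1 µM isoproterenol plus the PDE inhibitor Ro 20-1724; 0% = isoproterenol with DMSO and no NPY and 100% = 40 nM NPY; Y1 agonists lower the membrane potential dye signal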). The following applies: HEK293 Y1-CNGC, at 3.6 µM, hits give high values.
Test [12] in a line: blockers of isoproterenol-driven CNG channel signal – cell-based, HEK293-CNG parental, membrane potential fluorescence, counter-screen for NPY-Y2 potentiator project (AID 1703;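 active means inhibition above the control-well mean plus 3 SD of those wells, cut at about 22% in these data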;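 further: 0% = DMSO with isoproterenol and 100% = DMSO without isoproterenol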). The following applies: isoproterenol cAMP, at 3.6 µM, hits give high values.
The target of test [13] is Neuropeptide Y receptor type 2 (Homo sapiens) (UniProt P49146). Description: agonism at human Y2 receptor without NPY – cell-based, fluorescence, counter-screen for NPY-Y2 potentiator project (AID 1710;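 active means activation above the mean of solvent-only control wells plus 3 SD, cut at about 10% in these data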;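 further: cells stimulated by isoproterenol with no NPY added so direct agonism is tested; 0% = DMSO with isoproterenol alone and 100% = NPY at EC100 plus isoproterenol; agonism lowers probe fluorescence through less cAMP and CNG channel opening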). The following applies: HEK293 Y2/CNGC cells, membrane potential fluorescence, agonist mode; at 3.6 µM; hits give high values.
Test [14] addresses Oxysterols receptor LXR-beta (Homo sapiens) (UniProt P55055). Description: nonspecific reporter activation via LXR – cell-based, luminescence, HEK293, H. contortus campaign, counter-screen for hcDAF-12 agonist project, confirmation (AID 743027;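 active means mean percent activation of the reporter above a cutoff set as the average over tested compounds plus their standard deviation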). Conditions: HEK293 Gal4-LXR tk-luc reporter, 24 h, at 6.8 µM, hits give high values, normalized: DMSO 0%, positive control 100%.
For test [15], the system named is Nuclear hormone receptor DAF-12 (Haemonchus contortus). Put plainly: hcDAF-12 luciferase reporter activation, retest – cell-based, luminescence, HEK293, lit1-tk-luc, triplicate, confirmation (AID 743032;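 active means mean activation across triplicate tests above the threshold derived from the earlier primary screen, cut at about 5.5% in these data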;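 further: 0% = DMSO only wells and 100% = 3 µM Δ7-dafachronic acid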). The following applies: HEK293 hcDAF-12 lit1-tk-luc reporter, at 6.8 µM, hits give high values, % of Δ7-dafachronic acid response.
Test [16] deals with Photoreceptor-specific nuclear receptor (Homo sapiens) (UniProt Q9Y5X4). Description: retest of NR2E3-NCOR disrupting agonists – cell-based, luminescence, CHO-S two-hybrid, confirmation (AID 624378;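 active means average inhibition above a cutoff equal to the mean inhibition of all tested compounds plus one SD, cut at about 70% in these data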;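 further: 0% = DMSO in NR2E3 cells and 100% = DMSO in cells lacking NR2E3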). The following applies: CHO-S mammalian two-hybrid NR2E3-NCOR, luciferase luminescence; at 3.98 µM; hits give high values.
Sequence of Photoreceptor-specific nuclear receptor (Homo sapiens) (Q9Y5X4 whole entry, looked up): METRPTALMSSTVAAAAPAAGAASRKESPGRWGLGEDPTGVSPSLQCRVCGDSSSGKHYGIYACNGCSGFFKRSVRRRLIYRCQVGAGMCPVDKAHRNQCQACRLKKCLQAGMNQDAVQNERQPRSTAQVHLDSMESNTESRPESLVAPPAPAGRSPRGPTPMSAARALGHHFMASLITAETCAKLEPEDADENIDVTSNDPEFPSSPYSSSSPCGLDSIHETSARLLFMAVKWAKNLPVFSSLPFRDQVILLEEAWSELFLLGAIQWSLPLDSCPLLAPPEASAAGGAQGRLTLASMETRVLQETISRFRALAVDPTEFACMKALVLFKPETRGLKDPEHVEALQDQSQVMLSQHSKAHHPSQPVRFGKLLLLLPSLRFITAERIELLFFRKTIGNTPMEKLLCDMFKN
A short description of test [17]: nonselective effects on VP16 transactivation – cell-based, luminescence, CHO-S, high throughput, counter-screen for NR2E3 agonist project, confirmation (AID 624379;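 active means mean inhibition above a cutoff equal to the average over all tested compounds plus one standard deviation, cut at about 70% in these data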;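 further: 0% = DMSO with VP16-transfected cells and 100% = DMSO with cells lacking VP16; higher means less reporter light so more repression of VP16 activity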). The following applies: CHO-S GAL4-VP16 luciferase reporter, at 3.98 µM, hits give high values.
Test [18] can be described thus: VP16-driven transactivation reporter suppression – cell-based, luminescence, HEK293, counter-screen for COUP-TFII antagonist project (AID 687007; in the data active means inhibition above about 13%). The following applies: HEK293 Gal4-VP16 luciferase reporter, at 8.5 µM, hits give high values.
Test [19] has as its target COUP transcription factor 2 (Homo sapiens) (UniProt P24468). Description: retest of COUP-TFII reporter suppressors – cell-based, luciferase reporter, HEK293, triplicate, confirmation (AID 687008;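 active means mean inhibition over three repeats above a set limit taken from the earlier primary screen, cut at about 38% in these data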;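 further: 100% = cells given the luciferase reporter alone without the COUP-TF2 vector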). Conditions: HEK293 NGFI-A luciferase reporter, luminescence; at 8.5 µM; hits give high values.

The other results are listed elsewhere or left out. Values without a mark were called inactive. Calls of active or inactive are those of the source.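 How the source made its calls, unless noted: active means inhibition above the hit cutoff computed for the primary STAT3 screen (cut at about 44% in these data); inactive means the rest.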

Sequence of COUP transcription factor 2 (Homo sapiens) (P24468 whole entry, looked up): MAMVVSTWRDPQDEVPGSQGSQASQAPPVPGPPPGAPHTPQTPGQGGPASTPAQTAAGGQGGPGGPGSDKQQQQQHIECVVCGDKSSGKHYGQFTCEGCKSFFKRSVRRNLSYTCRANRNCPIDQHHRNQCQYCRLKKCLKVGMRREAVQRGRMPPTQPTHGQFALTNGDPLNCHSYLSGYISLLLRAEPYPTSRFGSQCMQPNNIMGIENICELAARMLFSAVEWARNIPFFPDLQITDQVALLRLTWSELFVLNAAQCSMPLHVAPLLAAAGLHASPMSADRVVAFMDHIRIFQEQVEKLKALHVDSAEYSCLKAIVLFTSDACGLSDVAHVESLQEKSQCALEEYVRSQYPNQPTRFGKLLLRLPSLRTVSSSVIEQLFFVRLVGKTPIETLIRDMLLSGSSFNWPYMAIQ

One may read the inhibition as the change of the read-out against control, counted positive when it falls. As to `O=c1c2c(nc3n1CCCCC3)sc1c(O)cccc12`, the results for the inhibition in test [1], in test [2] and in test [3] were 45.2% (active), -0.37% and 3.33%, respectively.

Turning to `CCN(CC)c1ccc(/C=N/Nc2nc(C)cc(=O)[nH]2)cc1`, the figures for the inhibition in test [1], in test [2] and in test [3] were 37.2%, -2% and -4.6%, respectively.

Consider `O=C(Nc1ccc2oc(-c3ccccc3F)nc2c1)c1ccco1`, for which the activation (% of control) is 204% (active) in test [4], 137% (active) in test [5] and 104% in test [6]. In addition, the results for the activation in test [7] and in [8] were 11.9% (active) and 0.57%, respectively.

For `COc1cc(/C=N/O)ccc1OCc1ccc([N+](=O)[O-])cc1`, the activation (% of control) is 234% (active) in [4], 131% in test [5] and 123% (active) in test [6]. Further, the activation in [7] is 15.5% (active); in test [8] it was 0.71%.

As to `CC(C)C[C@@H](N)c1nnc(SCC(=O)c2ccc(Cl)cc2)o1`, the inhibition was 36.7% in test [1], 10.9% in test [2] and 9.47% in test [3].

Take `CCSc1nnc(NC(=O)c2ccc(C)cc2)s1`: the inhibition in test [1] is 21.2%; in test [2], -24.2%; in test [3] it was -63%; in test [12], -0.46%. In addition, the activation in [9] is -4.89%; in test [10], -0.65%; in test [11], -1.02%; in test [13] it was -10.9%; in test [7] it was 17.3% (active); in test [8] it was 0.93%.

For the compound `N#Cc1nc(COc2ccc(-c3ccccc3)cc2)oc1NCc1cccnc1`, the inhibition in [1] was 35.1%; in [2], 2.23%; in test [3] it was 12.9%.

Take `Cc1ccc2nc(-c3ccc(NC(=O)CN(C)S(=O)(=O)c4ccccc4)cc3)sc2c1`: the figures for the inhibition in [1], in test [2] and in test [3] were 20.1%, -18.5% and -90.5%, respectively.

For the compound `Cc1cccc(-n2c(O)c(C=Nc3ccccc3N)c(=O)[nH]c2=O)c1`, the activation (% of control) in [4] is 127%; in test [5], 118%; in [6], 103%. The activation in test [7] was 8.36%; in test [8] it was 0.33%.

For `COc1ccc(NS(=O)(=O)c2ccc(NC(C)=O)cc2)cc1OC`, the results for the inhibition in test [1], in test [2] and in test [3] were 26.4%, 5.93% and 17.1% (active), respectively.

Take `O=C(Nc1ccc(NC(=O)c2cccs2)cn1)c1ccco1`: the figures for the inhibition in test [1], in test [2] and in test [3] were 20.3%, -29.5% and -92.3%, respectively.

On to `CCCOc1ccc(C(=O)NCCc2ccccc2)cc1`, for which the results for the inhibition in [1], in test [2] and in [3] were 11.6%, -7.27% and -61.1%, respectively. In addition, the activation is 1.59% in test [14], 7.43% (active) in test [15], 14.1% (active) in test [7] and 0.6% in test [8].

In the case of `c1coc(CNc2ncnc3ccccc23)c1`, the inhibition was 40.4% in test [1]; 15.2% (active) in [2]; 30.5% (active) in test [3]; 71.1% (active) in test [16]; 56.3% in [17]; 4.88% in [18]. In addition, the inhibition in test [19] is 40.9% (active).

On to `COc1ccc(Cn2c(=O)sc3ccccc32)cc1OC`, for which the inhibition was 36.6% in test [1]; 2.57% in test [2]; 13.3% in test [3]; 70.9% (active) in test [16]; 64.8% in test [17]; -3.5% in test [18]. The inhibition in [19] was 26.6%.

These data come from PubChem BioAssay.
